# Results reported in ChEMBL document CHEMBL4513216, “Probing the Open Global Health Chemical Diversity Library for Multistage-Active Starting Points for Next-Generation Antimalarials” (ACS Infect Dis, 2020).
# Among all 68,000 compounds or so, about 2,700 (4%) showed an effect of 50% or more. The entries come from a sample that favours strong results as a whole.
# Test system: Plasmodium berghei
# Experiment: Screen against P. berghei liver stage (PbLuc), transformed with Luciferase, at 2uM
# Format: functional, HepG2
# Conditions: tested at 2 uM
row,SMILES,INHIBITION
1,O=C(NC1CCC1)c1n[nH]c2c1CNCC2,-29.3%
2,COCCNC(=O)[C@H]1C[C@@](CC(C)C)(C(=O)O)N(C)[C@H]1c1cccnc1,20.32%
3,CC1(C)CC(N(Cc2ccccc2)Cc2cccnc2)CC(C)(C)N1,26.52%
4,COc1ccc(CCC(=O)NCCN2CCC(c3cccs3)CC2)cc1,11.78%
5,CCOc1ncnc2c1CCN(C(=O)c1ccncc1F)CC2,28.85%
6,CCCS(=O)(=O)N1CCOC2(CCCN(c3ccc(C)nn3)C2)C1 (configuration not stated),-15.73%
7,c1ccc(COC[C@@H]2CCC[C@]23CN(Cc2nccs2)CCO3)nc1,17.24%
8,O=C(O)c1csc(S(=O)(=O)Nc2cccc(OC(F)F)c2)c1,-56.15%
9,Fc1ccc(N2CCCN(c3ccc(Cn4ccnc4)cn3)CC2)cc1,54.49%
10,O=C(c1cnc(C2CC2)nc1O)N1CCN(Cc2ccccc2F)CC1,15.34%
11,CCN1C[C@H]2C3(CCN(C(=O)NC(C)C)CC3)CC[C@@]2(C(=O)NC)C1,45.36%
12,c1cnn(CC2CN(CCc3ccncc3)CCO2)c1 (configuration not stated),17.11%
13,OC1(CN2CCc3nnc(Cc4cccnc4)n3CC2)CCCNC1 (configuration not stated),34.71%
14,O=C1Nc2ccccc2C12CCN(Cc1nccs1)CC2,21.61%
15,COc1ccccc1OC1(C(=O)O)CCN(c2nc(C)cnc2C)CC1,33.9%
16,CS(=O)(=O)c1ccccc1NC(=O)N[C@@H]1c2ccccc2C[C@@H]1O,-11.32%
17,COc1c(C2CCCN2Cc2noc(C(C)C)n2)c(C)nn1C (configuration not stated),59.93%
18,Cc1cc(NC(=O)CN2CCCC2c2noc(C)n2)n(C(C)(C)C)n1 (configuration not stated),7.71%
19,O=C1CO[C@H]2CN(S(=O)(=O)c3ccccc3)C[C@H]2N1Cc1ccccc1,15.98%
20,CN(Cc1cc2n(n1)CCN(C(=O)[C@H]1CCCO1)C2)Cc1nccs1,24.08%
21,CN1[C@@H](CCC(=O)NCc2ccc(F)cc2)CNC(=O)[C@H]2NCC[C@H]21,4%
22,COc1ccc(CCN(C)C(=O)CN2C(=O)OC[C@@H]2C(C)C)cc1OC,-4.77%
23,Cn1ccnc1CN1CCN(CC(O)c2cccc(F)c2)CC1 (configuration not stated),-0.3%
24,CC(=O)N1CCCN(C(=O)c2ccc(=O)n(C)c2)c2ccccc21,28.18%
25,Cc1ccc(C(CNCc2cccc3c2OCO3)N2CCOCC2)o1 (configuration not stated),71.53%
26,Cc1ccc([C@@H]2CN(C(=O)c3cc(C)no3)C[C@H]2NC(=O)C2CC2)cc1,0.94%

row,SMILES,INHIBITION
1,CCc1nc(CN2CCCN(C(=O)C3CCC3)CC2)cs1,23.86%
2,Cc1nnc(N2C[C@@H]3CCCO[C@@H]3[C@H](N3CCCC3=O)C2)s1,21.57%
3,COc1ccc(Cl)cc1CS(=O)(=O)Cc1nc(C2CC2)no1,7.46%
4,Cc1ccccc1N1CCCN(C(=O)CCc2ccncc2)CC1,1.42%
5,O=C(Nc1ccccc1C(=O)N1CCCC1)NC1CCOCC1,70.83%
6,CC(=O)c1cn(CC(=O)NC(C(=O)O)C(C)C)c2ccccc12 (configuration not stated),-7.53%
7,CN(Cc1ccc([S+](C)[O-])cc1)c1ccc(C(F)(F)F)cn1 (configuration not stated),48.21%
8,Cc1cnc(N2CCc3c(CNc4ccnc(C)n4)cncc3C2)nc1,-25.4%
9,CC(CN1CCOCC1)NC(=O)N(C)Cc1ccc(Cl)s1 (configuration not stated),2.8%
10,CN1CCN(Cc2cn3c(n2)CN(Cc2cccnc2)CC3)CC1,-59.73%
11,Cc1cnc(C(=O)N2CC[C@H]3C[C@@H](c4nc(C)cs4)O[C@@H]3C2)cn1,5.85%
12,O=C(NCCCN1CCOCC1)c1ccn(COc2ccc(Br)cc2)n1,12.84%
13,CCS(=O)(=O)N1CC[C@@H]2[C@H](CC1)N(CC(C)C)CCS2(=O)=O,40.5%
14,COC(=O)CC(NC(=O)c1ccccc1OC)c1cccs1 (configuration not stated),53.58%
15,CN(C)CC(=O)N1CCC2(CC1)CN(c1ncccn1)CCO2,25.4%
16,CC1CN(C)c2ccccc2N(C(=O)c2ccc(=O)n(C)c2)C1 (configuration not stated),15.47%
17,CCn1c(CN(C)C(=O)c2ccc(OC)nc2)nc2ccccc21,-33.03%
18,CC(C)OCc1ccccc1CNC(=O)C(C)(C)C,-26.08%
19,O=c1c(Cc2ccc(Cl)cc2Cl)c(O)ccn1CC1CC1,31.56%
20,Cc1nnc(C(C)N(C)Cc2c(C)nn(-c3ccccc3C)c2C)o1 (configuration not stated),29.39%
21,CCc1nnc2n1CCN(Cc1csc(-c3ccc(C)o3)n1)C2,58.49%
22,CCC1CN(C(=O)c2csc3nc(-c4ccc(Cl)cc4)cn23)CCN1 (configuration not stated),22.83%
23,Cc1nc(C)c(C(C)NCc2c(C(C)C)nn(C)c2N(C)C)s1 (configuration not stated),-34.69%
24,CN(C)C(=O)COC[C@H]1CC[C@@H]2[C@@H](CCN2Cc2ccccn2)O1,53.98%
25,CC(C)C(Sc1ccccc1)C(=O)N(C)Cc1nnc2n1CCC2 (configuration not stated),64.39%
26,CC(C)Cc1noc(CN(C)C[C@]2(O)CCCN3CCCC[C@@H]32)n1,58.09%

row,SMILES,INHIBITION
1,CCn1c(CN2CCCC2)nnc1C1CCN(Cc2cccnc2)CC1,-35.07%
2,O=C(NCc1nnc2n1CCCCC2)N(CC1CCOC1)C1CC1 (configuration not stated),-1.21%
3,CCCS(=O)(=O)N1CCOC2(CCCN(c3ccccn3)C2)C1 (configuration not stated),2.39%
4,COCCNc1ccc(CC2CCCN(Cc3c[nH]cn3)C2)nn1 (configuration not stated),-35.23%
5,Cc1nc(CNC(=O)NC2CCN(c3ncccn3)CC2)cs1,56.78%
6,Cc1c(F)cccc1S(=O)(=O)NC(C)(C)CN,36.53%
7,CC(C)c1ccc2c(c1)CCCN2C(=O)CN(C)S(C)(=O)=O,-20.21%
8,NC(=O)c1cccc(CN2CCc3c(ncn3C3CC3)C2)c1,11.95%
9,Cc1nc(C(=O)N2CCN(C(C)c3ccccc3F)CC2)cs1 (configuration not stated),19.06%
10,O=C(c1cccc(F)c1)N1CC[C@H]2[C@H]1CCN2CC1CCOCC1,13.04%
11,O=C(CC1CCCO1)NCc1ccccc1Cn1cncn1 (configuration not stated),8.37%
12,COCCN(Cc1nc2c(cnn2C)c(=O)[nH]1)Cc1ccco1,-16.42%
13,Cc1ccccc1CNC(=O)Cn1nc(-c2ccc(F)cc2)oc1=O,-25.13%
14,c1cnn(CC2CN(Cc3csc(C4CCCCC4)n3)CCO2)c1 (configuration not stated),-43.79%
15,CC(C)(C)C(=O)N1CCCC1c1nc(O)cc(-c2ccccn2)n1 (configuration not stated),-10.16%
16,Cc1cnn(CCNCc2nc(-c3ccccn3)no2)c1,13.36%
17,CCNc1nc2c(s1)C(=O)CN(C(=O)NCc1ccccc1)C2,52.01%
18,CN(Cc1cn2c(n1)CN(CC1CCOC1)CC2)Cc1ccco1 (configuration not stated),-0.38%
19,CN(CCc1cn[nH]c1)C(=O)C1CC(=O)N(Cc2ccccn2)C1 (configuration not stated),48.93%
20,Cc1nn(C)c(Cl)c1C1CCCN1CC(=O)N1CCCCC1 (configuration not stated),-0.9%
21,O=C(c1ccc[nH]1)N1CCc2onc(COc3cccnc3)c2C1,-39.67%
22,CCc1cc(=O)n(CC(=O)N2CCCC2)c(-c2ccc(F)cc2)n1,22.13%
23,CC(C)(O)CN1CCN(C(=O)c2ccn(-c3cccc(F)c3)n2)CC1,65.76%
24,CCc1ccccc1CN1CCn2nc(CNC(C)=O)cc2C1,-31.66%
25,Cc1nccn1C1CCCN(C(=O)c2ccc3nnc(C)n3c2)C1 (configuration not stated),6.12%
26,COCc1nnc(-c2cccc(C(=O)N(C(C)C)C3CCC3)c2)o1,21.97%

row,SMILES,INHIBITION
1,COc1ccc(C)c2c1N(C(=O)c1cnc(C)s1)CCC2,18.01%
2,Cn1cc(CN2CCC(c3ncc(Cl)cc3S(C)(=O)=O)CC2)cn1,22.95%
3,O=C1CO[C@@H]2CN(S(=O)(=O)c3ccccc3)C[C@H]2N1CC1CC1,-30.12%
4,CN(C)C1COC2(CCN(S(=O)(=O)c3ccc(F)cc3)CC2)C1 (configuration not stated),42.4%
5,Cc1n[nH]c2ncc(CNC3CCCN(c4ncccn4)C3)cc12 (configuration not stated),42.17%
6,O=S(=O)(Cc1ccccc1CN1CC[C@H](CO)[C@H](O)C1)c1ccccc1,48.21%
7,COCCc1noc(CNC(C)(CO)C2CCCCC2)n1 (configuration not stated),65.79%
8,Cc1cnn(CC2CCCCN2CCS(C)(=O)=O)c1 (configuration not stated),44.41%
9,Cc1cnc(CN(C)C2CCN(CCCc3cnn(C)c3)C2)o1 (configuration not stated),8.42%
10,Cc1nc(CN2CCC(C(=O)O)(n3ccc(C(C)C)n3)CC2)co1,53.55%
11,CCNC(=O)NC[C@H]1C[C@@H]2CCN1C[C@@H]2c1cc(-c2cccs2)nn1C,60.6%
12,Nc1ccc(C(=O)N2C[C@H]3CC[C@@H](C2)N(Cc2ccccc2)C3)cn1,57.85%
13,O=C(CS(=O)(=O)Cc1ccc(F)cc1)NCc1ccccc1F,-54.34%
14,Cc1nn(CCO)c(C)c1CN1CCN(C2CCCCC2)C(=O)C1,57.21%
15,CCc1nnc(CNC(=O)CCC2CCCN(C)C2)s1 (configuration not stated),52.47%
16,CN(C)CC(=O)N1Cc2nc(C(=O)NCc3ccncc3)oc2C1,52.08%
17,O=C(Nc1cc(F)ccc1OCC1CCCO1)c1ccoc1 (configuration not stated),-27.04%
18,O=C(CC1CC2(CCNCC2)c2ccccc21)NCC1CC1 (configuration not stated),-1.81%
19,CC(=O)N1CCc2ccc(NC(=O)c3cn(C)nn3)cc2C1,29.65%
20,O=C(CC1CCN(c2cccnn2)CC1)Nc1cccnc1,50.17%
21,Cc1ccc(CN2CCC(NC(=O)c3scnc3C)CC2)cc1,-21.72%
22,CCCc1noc(CCCC(=O)N2CCCC2c2cnn(C)c2)n1 (configuration not stated),54.99%
23,Cc1ccccc1C(C)NC(=O)c1ccc(=O)n(C)c1 (configuration not stated),64.9%
24,COc1cncc(-n2ccnc2-c2ccc(C(=O)O)s2)c1,48.58%
